{"source": "PubChem BioAssay (EPA / NIEHS)", "key": {"[1]": {"biological_target": "guinea pig Serotonin, 5-Hydroxytryptamine Receptor 4 (5HT4), HTR4 (gene 100135548) (UniProt O70528)", "sequence (O70528 whole entry, looked up)": "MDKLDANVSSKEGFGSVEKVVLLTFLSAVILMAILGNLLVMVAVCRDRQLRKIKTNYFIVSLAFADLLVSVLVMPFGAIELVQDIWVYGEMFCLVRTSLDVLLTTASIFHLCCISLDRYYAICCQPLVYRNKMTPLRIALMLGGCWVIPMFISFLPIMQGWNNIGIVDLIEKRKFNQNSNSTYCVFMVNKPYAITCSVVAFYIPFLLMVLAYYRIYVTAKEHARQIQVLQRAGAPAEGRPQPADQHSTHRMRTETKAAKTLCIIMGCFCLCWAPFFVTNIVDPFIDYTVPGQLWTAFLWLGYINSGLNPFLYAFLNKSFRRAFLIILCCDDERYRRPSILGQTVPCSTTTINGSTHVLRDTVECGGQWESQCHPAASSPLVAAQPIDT", "assay": "NVS_GPCR_g5HT4: NovaScreen (NVS) G Protein-Coupled Receptor Assay for guinea pig Serotonin, 5-Hydroxytryptamine Receptor 4 (5HT4) (AID 2283294)", "outline": "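Compounds first screened in duplicate at 25 uM, actives followed up in concentration series. Binding measured as displacement of specific radioligand from guinea pig striatal membranes, 1 h, filter-based scintillation read-out versus DMSO baseline.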"}, "[2]": {"biological_target": "rat Gamma-Aminobutyric Acid Type B Receptor (GABBR), Gabbr1 (gene 81657) (UniProt Q9Z0U4)", "assay": "NVS_GPCR_rGABBR: NovaScreen (NVS) G Protein-Coupled Receptor Assay for rat Gamma-Aminobutyric Acid Type B Receptor (GABBR) (AID 2283301)", "outline": "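Rat cortical membrane preparation, competitive radioligand binding for 1 h with filtration and scintillation readout. Actives from duplicate single-point 25 uM screening proceeded to concentration series with 50 uM top concentration.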"}, "[3]": {"biological_target": "rat Somatostatin Receptor (SST), Sstr1 (gene 25033) (UniProt P28646)", "sequence (P28646 whole entry, looked up)": "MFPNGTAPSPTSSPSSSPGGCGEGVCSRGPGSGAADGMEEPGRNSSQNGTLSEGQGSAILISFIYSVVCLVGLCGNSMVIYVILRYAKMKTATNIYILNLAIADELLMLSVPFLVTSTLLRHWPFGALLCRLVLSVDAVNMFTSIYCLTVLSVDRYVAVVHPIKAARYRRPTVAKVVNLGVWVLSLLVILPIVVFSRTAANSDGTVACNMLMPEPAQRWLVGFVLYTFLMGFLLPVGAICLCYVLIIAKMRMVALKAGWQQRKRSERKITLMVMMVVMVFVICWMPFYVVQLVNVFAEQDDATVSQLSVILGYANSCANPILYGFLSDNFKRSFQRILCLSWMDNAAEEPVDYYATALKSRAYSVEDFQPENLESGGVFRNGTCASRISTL", "assay": "NVS_GPCR_rSST: NovaScreen (NVS) G Protein-Coupled Receptor Assay for rat Somatostatin Receptor (SST) (AID 2283314)", "outline": "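Single-concentration duplicate screen (25 uM), then concentration-response up to 50 uM for chemicals passing a threshold such as 30% inhibition. Membranes came from rat forebrain. Binding was measured 1 h post-dose by filter radiodetection and scintillation, relative to DMSO.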"}, "[4]": {"biological_target": "Adra2b (gene 24174) (UniProt P19328)", "sequence (P19328 whole entry, looked up)": "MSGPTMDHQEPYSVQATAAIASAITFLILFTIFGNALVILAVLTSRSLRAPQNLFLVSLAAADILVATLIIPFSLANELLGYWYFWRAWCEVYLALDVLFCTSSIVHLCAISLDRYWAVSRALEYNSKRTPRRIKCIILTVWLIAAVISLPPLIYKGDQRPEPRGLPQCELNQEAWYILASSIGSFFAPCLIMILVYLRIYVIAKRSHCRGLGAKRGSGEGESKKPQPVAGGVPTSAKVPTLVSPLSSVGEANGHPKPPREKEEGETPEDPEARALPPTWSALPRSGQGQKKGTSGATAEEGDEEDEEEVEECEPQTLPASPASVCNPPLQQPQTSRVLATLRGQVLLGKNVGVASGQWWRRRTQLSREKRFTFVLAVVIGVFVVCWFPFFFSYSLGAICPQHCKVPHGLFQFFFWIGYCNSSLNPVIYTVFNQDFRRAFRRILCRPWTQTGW", "assay": "NVS_GPCR_rmAdra2B: NovaScreen (NVS) G Protein-Coupled Receptor Assay for hybird cells Adrenergic, Alpha 2B Receptor (Adra2B) (AID 2283306)", "outline": "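Compounds screened first at 25 uM in duplicate, with actives followed up in concentration-response; specific radioligand displacement from hybrid neuroglioma/blastoma cell membrane preparations measured by filter scintillation counting after 1 h, normalized to DMSO.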"}, "[5]": {"biological_target": "rat Glutamate Metabotropic Receptor 5 (MGluR5), Grm5 (gene 24418) (UniProt P31424)", "assay": "NVS_GPCR_rmMGluR5: NovaScreen (NVS) G Protein-Coupled Receptor Assay for rat Glutamate Metabotropic Receptor 5 (MGluR5) (AID 2283307)", "outline": "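Compounds first screened in duplicate at 25 uM, then in concentration series up to 50 uM if over threshold. Radioligand displacement on rat whole-brain membranes, filtration and scintillation counting after 1.5 h; binding loss relative to DMSO.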"}, "[6]": {"biological_target": "rat Neurokinin-1 Receptor (NK1), Tacr1 (gene 24807) (UniProt P14600)", "sequence (P14600 whole entry, looked up)": "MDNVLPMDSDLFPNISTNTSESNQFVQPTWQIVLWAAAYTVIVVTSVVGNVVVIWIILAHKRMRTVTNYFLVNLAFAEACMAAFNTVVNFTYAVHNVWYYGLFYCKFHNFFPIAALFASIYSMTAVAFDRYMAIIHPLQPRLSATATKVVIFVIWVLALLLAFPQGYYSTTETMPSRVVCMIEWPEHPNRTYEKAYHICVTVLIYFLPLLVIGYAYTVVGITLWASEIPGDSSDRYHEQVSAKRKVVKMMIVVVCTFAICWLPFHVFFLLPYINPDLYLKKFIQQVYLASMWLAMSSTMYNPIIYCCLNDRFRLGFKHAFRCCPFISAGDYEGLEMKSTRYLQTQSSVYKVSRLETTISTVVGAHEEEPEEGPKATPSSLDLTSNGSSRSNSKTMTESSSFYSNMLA", "assay": "NVS_GPCR_rNK1: NovaScreen (NVS) G Protein-Coupled Receptor Assay for rat Neurokinin-1 Receptor (NK1) (AID 2283309)", "outline": "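Competitive radioligand binding to NK1 in rat submaxillary membranes, 1 h incubation, filtration and scintillation read-out. Compounds first screened at 25 uM in duplicate, then concentration-response for actives; signal loss relative to DMSO.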"}, "[7]": {"biological_target": "rat Neurokinin-3 Receptor (NK3), Tacr3 (gene 24808) (UniProt P16177)", "sequence (P16177 whole entry, looked up)": "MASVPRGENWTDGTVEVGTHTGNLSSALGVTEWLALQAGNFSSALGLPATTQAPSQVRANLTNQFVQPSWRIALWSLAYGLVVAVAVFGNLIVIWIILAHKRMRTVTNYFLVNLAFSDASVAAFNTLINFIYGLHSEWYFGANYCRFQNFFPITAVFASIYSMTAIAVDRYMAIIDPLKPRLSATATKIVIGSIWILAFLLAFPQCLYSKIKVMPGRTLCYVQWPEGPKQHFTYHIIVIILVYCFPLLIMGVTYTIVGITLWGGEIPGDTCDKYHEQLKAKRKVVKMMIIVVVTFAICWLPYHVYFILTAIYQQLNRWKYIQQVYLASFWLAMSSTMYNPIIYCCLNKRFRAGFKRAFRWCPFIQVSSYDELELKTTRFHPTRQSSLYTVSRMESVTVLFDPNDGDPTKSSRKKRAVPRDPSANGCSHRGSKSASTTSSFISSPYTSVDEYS", "assay": "NVS_GPCR_rNK3: NovaScreen (NVS) G Protein-Coupled Receptor Assay for rat Neurokinin-3 Receptor (NK3) (AID 2283310)", "outline": "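Filter-based radioligand displacement on rat cortex membrane preparations, read by scintillation 2 h post-dose. Chemicals first tested in duplicate at 25 uM; actives followed up in concentration series with a 50 uM maximum.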"}, "[8]": {"biological_target": "rat Opioid Receptor, Non-selective Sodium (Na+) Binding, Oprm1 (gene 25601) (UniProt P33535)", "sequence (P33535 whole entry, looked up)": "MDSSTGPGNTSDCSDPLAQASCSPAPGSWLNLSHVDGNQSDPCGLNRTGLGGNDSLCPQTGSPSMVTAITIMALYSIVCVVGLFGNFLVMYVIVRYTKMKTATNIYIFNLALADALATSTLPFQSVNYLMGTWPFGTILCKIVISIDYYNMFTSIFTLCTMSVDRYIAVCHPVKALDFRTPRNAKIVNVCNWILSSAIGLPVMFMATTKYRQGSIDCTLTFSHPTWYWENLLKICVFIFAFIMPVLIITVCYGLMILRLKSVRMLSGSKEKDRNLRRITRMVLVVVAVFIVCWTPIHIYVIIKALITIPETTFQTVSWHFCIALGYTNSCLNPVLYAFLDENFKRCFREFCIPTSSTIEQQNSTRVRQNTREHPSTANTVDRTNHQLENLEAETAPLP", "assay": "NVS_GPCR_rOpiate_NonSelectiveNa: NovaScreen (NVS) G Protein-Coupled Receptor Assay for rat Opioid Receptor, Non-selective Sodium (Na+) Binding (AID 2283311)", "outline": "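Filtration radioligand binding on rat forebrain membrane preparations, read 1.5 h after dosing. Single-concentration 25 µM primary screen in duplicate, followed by singleton concentration series to 50 µM max for actives; DMSO baseline.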"}, "[9]": {"biological_target": "rat Neonicotinoid receptor (NNR), Chrna7 (gene 25302) (UniProt Q05941)", "sequence (Q05941 whole entry, looked up)": "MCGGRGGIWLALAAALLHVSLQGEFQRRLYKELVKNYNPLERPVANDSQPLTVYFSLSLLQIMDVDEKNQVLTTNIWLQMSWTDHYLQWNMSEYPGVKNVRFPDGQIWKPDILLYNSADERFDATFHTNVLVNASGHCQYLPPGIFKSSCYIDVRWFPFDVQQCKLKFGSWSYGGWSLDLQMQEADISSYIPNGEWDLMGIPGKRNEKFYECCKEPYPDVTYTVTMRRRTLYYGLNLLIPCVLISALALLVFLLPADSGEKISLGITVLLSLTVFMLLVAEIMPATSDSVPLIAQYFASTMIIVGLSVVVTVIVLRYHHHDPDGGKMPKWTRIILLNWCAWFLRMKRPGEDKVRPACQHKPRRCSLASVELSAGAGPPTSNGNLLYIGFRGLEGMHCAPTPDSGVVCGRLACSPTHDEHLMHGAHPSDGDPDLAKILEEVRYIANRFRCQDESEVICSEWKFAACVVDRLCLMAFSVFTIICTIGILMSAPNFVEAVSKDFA", "assay": "NVS_LGIC_rNNR_BungSens: NovaScreen (NVS) Ligand-Gated Ion Channel Assay for rat Neonicotinoid receptor (NNR) (AID 2283315)", "outline": "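Rat cortical membrane preparation incubated 2.5 h with tritiated or iodinated radioligand and test chemical. Bound radioactivity was filtered and counted by scintillation, and displacement was analysed against DMSO.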"}, "[10]": {"biological_target": "rat Vasopressin 1 Receptor (V1), Avpr1a (gene 25107) (UniProt P30560)", "sequence (P30560 whole entry, looked up)": "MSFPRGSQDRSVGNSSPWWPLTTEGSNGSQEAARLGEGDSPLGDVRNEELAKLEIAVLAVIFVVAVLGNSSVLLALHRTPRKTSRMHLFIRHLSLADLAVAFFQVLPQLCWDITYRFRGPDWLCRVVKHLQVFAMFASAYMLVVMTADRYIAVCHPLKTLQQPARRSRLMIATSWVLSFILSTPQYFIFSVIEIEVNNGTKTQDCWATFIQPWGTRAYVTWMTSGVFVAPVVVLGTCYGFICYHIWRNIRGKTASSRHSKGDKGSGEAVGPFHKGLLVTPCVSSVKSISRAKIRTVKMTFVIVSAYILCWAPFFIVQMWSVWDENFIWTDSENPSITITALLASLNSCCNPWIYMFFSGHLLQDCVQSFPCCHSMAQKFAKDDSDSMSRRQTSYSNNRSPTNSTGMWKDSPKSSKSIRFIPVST", "assay": "NVS_GPCR_rV1: NovaScreen (NVS) G Protein-Coupled Receptor Assay for rat Vasopressin 1 Receptor (V1) (AID 2283316)", "outline": "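Concentration-response up to 50 uM for chemicals passing a threshold such as 30% inhibition in an initial duplicate 25 uM screen. Displacement of radioligand from rat liver membranes measured after 1.5 h by filtration and scintillation.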"}, "[11]": {"biological_target": "rat Opioid Receptor, Non-selective Binding, Oprm1 (gene 25601) (UniProt P33535)", "sequence (P33535 whole entry, looked up)": "as the sequence (P33535 whole entry, looked up) above", "assay": "NVS_GPCR_rOpiate_NonSelective: NovaScreen (NVS) G Protein-Coupled Receptor Assay for rat Opioid Receptor, Non-selective Binding (AID 2283318)", "outline": "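Filter-based radioligand displacement using rat forebrain membrane preparations, measured 1.5 h post-dosing. Single-concentration duplicate screen at 25 uM, follow-up in concentration series; activity taken as signal loss relative to DMSO.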"}, "[12]": {"biological_target": "rat Serotonin, 5-Hydroxytryptamine Receptor (5HT), Non-Selective Binding, Htr1a (gene 24473) (UniProt P19327)", "sequence (P19327 whole entry, looked up)": "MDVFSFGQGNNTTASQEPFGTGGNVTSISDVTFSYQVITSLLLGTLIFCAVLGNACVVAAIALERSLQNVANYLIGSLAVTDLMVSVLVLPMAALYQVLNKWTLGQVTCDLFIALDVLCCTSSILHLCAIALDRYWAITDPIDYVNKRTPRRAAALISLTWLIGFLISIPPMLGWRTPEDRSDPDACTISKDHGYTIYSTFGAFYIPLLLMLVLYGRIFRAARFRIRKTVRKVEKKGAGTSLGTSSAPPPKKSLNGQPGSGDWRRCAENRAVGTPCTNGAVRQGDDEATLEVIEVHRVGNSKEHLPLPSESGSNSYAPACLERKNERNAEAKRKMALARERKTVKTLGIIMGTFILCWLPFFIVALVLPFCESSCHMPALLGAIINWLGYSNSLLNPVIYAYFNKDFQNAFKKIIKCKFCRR", "assay": "NVS_GPCR_r5HT_NonSelective: NovaScreen (NVS) G Protein-Coupled Receptor Assay for rat Serotonin, 5-Hydroxytryptamine Receptor (5HT), Non-Selective Binding (AID 2283295)", "outline": "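Rat cortex membrane preparation incubated 1 h with radioligand and test chemical; bound radioactivity counted after filtration. Screening began in duplicate at 25 uM with concentration-series follow-up; fitting relative to DMSO.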"}, "[13]": {"biological_target": "rat Adrenergic, Alpha 1A Receptor (Adra1A), Adra1a (gene 29412) (UniProt P43140)", "sequence (P43140 whole entry, looked up)": "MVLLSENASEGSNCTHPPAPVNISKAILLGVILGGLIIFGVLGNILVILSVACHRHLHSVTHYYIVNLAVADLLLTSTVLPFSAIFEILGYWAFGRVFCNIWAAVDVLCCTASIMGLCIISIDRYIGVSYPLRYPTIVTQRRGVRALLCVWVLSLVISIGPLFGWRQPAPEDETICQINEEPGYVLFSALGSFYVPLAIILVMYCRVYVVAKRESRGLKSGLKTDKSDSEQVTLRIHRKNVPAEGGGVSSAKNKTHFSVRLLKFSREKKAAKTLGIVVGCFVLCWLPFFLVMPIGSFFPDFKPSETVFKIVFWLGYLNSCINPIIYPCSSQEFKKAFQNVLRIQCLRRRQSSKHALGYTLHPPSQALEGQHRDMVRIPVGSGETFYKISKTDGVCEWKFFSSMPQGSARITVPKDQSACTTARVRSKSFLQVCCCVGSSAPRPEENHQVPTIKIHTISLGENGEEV", "assay": "NVS_GPCR_rAdra1A: NovaScreen (NVS) G Protein-Coupled Receptor Assay for rat Adrenergic, Alpha 1A Receptor (Adra1A) (AID 2283296)", "outline": "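Filter radiodetection after 1 h competitive binding on CEC-pretreated rat cortical membranes. Duplicate single-point screening at 25 uM; active chemicals retested across concentration series.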"}, "[14]": {"system": "NCBI gene 24521", "assay": "NVS_IC_rKATPCh: NovaScreen (NVS) Ion Channel Assay for rat Potassium Channel, ATP-Sensitive (KATPCh) (AID 2283319)", "outline": "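Primary duplicate screen at 25 uM, then singleton concentration series to 50 uM maximum, in a rat cortex membrane radioligand displacement assay. Binding measured by filtration and scintillation 2 h post-dose; DMSO baseline.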"}, "[15]": {"system": "rat Adrenergic, Alpha 1B Receptor (Adra1B), gene 24173", "assay": "NVS_GPCR_rAdra1B: NovaScreen (NVS) G Protein-Coupled Receptor Assay for rat Adrenergic, Alpha 1B Receptor (Adra1B) (AID 2283297)", "outline": "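Filter-binding radioligand competition on membranes from rat liver, read after 1 h by scintillation counting. Single-concentration duplicate screen at 25 uM, followed by concentration-response on actives, normalised to DMSO.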"}, "[16]": {"biological_target": "Metabotropic glutamate receptor 1 (Rattus norvegicus) (UniProt P23385)", "assay": "NVS_GPCR_rmMGluR1: NovaScreen (NVS) G Protein-Coupled Receptor Assay for rat Glutamate Metabotropic Receptor 1 (MGluR1) (AID 2283305)", "outline": "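Binding to native receptor from rat cerebellum extract, measured as displacement of a radioligand (scintillation counting, filter separation) after 1 hour. Compounds tested at 25 uM in duplicate, then titrated to a 50 uM maximum.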"}, "[17]": {"biological_target": "rat Adrenergic Receptor, Alpha 2 (Adra2), Non-selective Binding, Adra2a (gene 25083) (UniProt P22909)", "sequence (P22909 whole entry, looked up)": "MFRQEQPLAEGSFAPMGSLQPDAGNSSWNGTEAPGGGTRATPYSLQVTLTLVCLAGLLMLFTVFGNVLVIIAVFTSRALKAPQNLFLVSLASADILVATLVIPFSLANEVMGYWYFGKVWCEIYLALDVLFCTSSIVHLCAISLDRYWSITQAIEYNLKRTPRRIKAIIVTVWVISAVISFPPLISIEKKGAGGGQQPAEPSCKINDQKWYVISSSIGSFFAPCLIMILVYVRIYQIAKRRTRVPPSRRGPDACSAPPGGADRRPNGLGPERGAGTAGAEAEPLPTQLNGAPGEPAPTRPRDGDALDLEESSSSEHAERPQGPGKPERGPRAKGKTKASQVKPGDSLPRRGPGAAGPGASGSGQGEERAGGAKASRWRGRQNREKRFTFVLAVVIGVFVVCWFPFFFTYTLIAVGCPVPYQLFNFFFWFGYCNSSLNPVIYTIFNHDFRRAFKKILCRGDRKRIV", "assay": "NVS_GPCR_rAdra2_NonSelective: NovaScreen (NVS) G Protein-Coupled Receptor Assay for rat Adrenergic Receptor, Alpha 2 (Adra2), Non-selective Binding (AID 2283299)", "outline": "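Filter-based scintillation counting of radioligand binding to rat cortical membrane receptors, measured 1.25 hours post-dosing; loss of signal versus DMSO indicates displacement. Initial single-concentration duplicate at 25 uM, then concentration series.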"}}, "note": "Results filed as inconclusive are left out. Calls of active or inactive are those of the source. How the source made its calls: active means hit-call score of the fitted dose curve at least 0.9, where 1 is the maximum; inconclusive means response in the unintended direction; inactive means score below 0.9.", "data": [{"smiles": "Cc1cc(CCN2CCN(c3nsc4ccccc34)CC2)cc2c1NC(=O)CC2(C)C", "values": [{"measurement": "AC50", "setting": "[1]", "value": "15.2 µM (active)"}, {"measurement": "outcome", "setting": "[2]", "value": "inactive"}]}, {"smiles": "CC(C)(C)c1ccc(O)c(C(C)(C)C)c1", "values": [{"measurement": "AC50", "setting": "[3]", "value": "10.7 µM (active)"}]}, {"smiles": "CC#C[C@]1(O)CC[C@H]2[C@@H]3CCC4=CC(=O)CCC4=C3[C@@H](c3ccc(N(C)C)cc3)C[C@@]21C", "values": [{"measurement": "AC50", "setting": "[4]", "value": "6.9 µM (active)"}, {"measurement": "outcome", "setting": "[5]", "value": "inactive"}, {"measurement": "outcome", "setting": "[6]", "value": "inactive"}, {"measurement": "outcome", "setting": "[7]", "value": "inactive"}, {"measurement": "AC50", "setting": "[8]", "value": "2.59 µM (active)"}, {"measurement": "outcome", "setting": "[9]", "value": "inactive"}, {"measurement": "outcome", "setting": "[10]", "value": "inactive"}, {"measurement": "AC50", "setting": "[11]", "value": "0.404 µM (active)"}]}, {"smiles": "CC(=O)NC1(c2cccc(F)c2)CCN(CC[C@@]2(c3ccc(Cl)c(Cl)c3)CN(c3ccccc3)C(=O)CO2)CC1", "values": [{"measurement": "AC50", "setting": "[12]", "value": "2.9 µM (active)"}, {"measurement": "AC50", "setting": "[13]", "value": "34.8 µM (active)"}, {"measurement": "AC50", "setting": "[4]", "value": "11 µM (active)"}, {"measurement": "AC50", "setting": "[6]", "value": "14.5 µM (active)"}, {"measurement": "AC50", "setting": "[7]", "value": "0.713 µM (active)"}, {"measurement": "AC50", "setting": "[8]", "value": "10.5 µM (active)"}, {"measurement": "AC50", "setting": "[3]", "value": "9.18 µM (active)"}, {"measurement": "AC50", "setting": "[11]", "value": "7.82 µM (active)"}, {"measurement": "AC50", "setting": "[14]", "value": "4.88 µM (active)"}]}, {"smiles": "CCC(=C(c1ccc(O)cc1)c1ccc(OCCN(C)C)cc1)c1ccccc1", "values": [{"measurement": "AC50", "setting": "[1]", "value": "0.868 µM (active)"}, {"measurement": "outcome", "setting": "[6]", "value": "inactive"}]}, {"smiles": "ClC1=C(Cl)C(Cl)(Cl)C(Cl)=C1Cl", "values": [{"measurement": "outcome", "setting": "[11]", "value": "inactive"}]}, {"smiles": "O=C(O)Cc1cc(I)c(Oc2cc(I)c(O)c(I)c2)c(I)c1", "values": [{"measurement": "outcome", "setting": "[6]", "value": "inactive"}, {"measurement": "outcome", "setting": "[8]", "value": "inactive"}, {"measurement": "outcome", "setting": "[11]", "value": "inactive"}]}, {"smiles": "NC(=O)N1C(=O)C(C(=O)c2cc(Cl)cs2)c2cc(F)c(Cl)cc21", "note": "(stereo not given)", "values": [{"measurement": "outcome", "setting": "[2]", "value": "inactive"}]}, {"smiles": "CCC(C)(C)C1CCC(O)CC1", "note": "(stereo not given)", "values": [{"measurement": "outcome", "setting": "[9]", "value": "inactive"}]}, {"smiles": "CC[C@H](C)[C@@H](C(=O)O)n1sc2ccccc2c1=O", "values": [{"measurement": "outcome", "setting": "[15]", "value": "inactive"}, {"measurement": "AC50", "setting": "[8]", "value": "3.52 µM (active)"}]}, {"smiles": "O=C(OCCOCCOC(=O)c1ccccc1)c1ccccc1", "values": [{"measurement": "outcome", "setting": "[6]", "value": "inactive"}]}, {"smiles": "CCCCCCCCCCCCc1ccccc1S(=O)(=O)O", "values": [{"measurement": "AC50", "setting": "[15]", "value": "30.9 µM (active)"}, {"measurement": "AC50", "setting": "[16]", "value": "8.71 µM (active)"}, {"measurement": "AC50", "setting": "[4]", "value": "25 µM (active)"}]}, {"smiles": "NC(=O)N(O)[C@@H]1C=C[C@H](Oc2cccc(Oc3ccc(F)cc3)c2)C1", "values": [{"measurement": "AC50", "setting": "[1]", "value": "17.6 µM (active)"}, {"measurement": "outcome", "setting": "[15]", "value": "inactive"}, {"measurement": "outcome", "setting": "[17]", "value": "inactive"}, {"measurement": "outcome", "setting": "[4]", "value": "inactive"}, {"measurement": "outcome", "setting": "[6]", "value": "inactive"}, {"measurement": "outcome", "setting": "[3]", "value": "inactive"}, {"measurement": "outcome", "setting": "[11]", "value": "inactive"}]}, {"smiles": "CCN(CC)CCNc1ccc(CNC=O)c2sc3ccc(OC)cc3c(=O)c12", "values": [{"measurement": "AC50", "setting": "[1]", "value": "7.23 µM (active)"}, {"measurement": "AC50", "setting": "[12]", "value": "40.2 µM (active)"}, {"measurement": "AC50", "setting": "[13]", "value": "18.9 µM (active)"}, {"measurement": "AC50", "setting": "[15]", "value": "19.4 µM (active)"}, {"measurement": "AC50", "setting": "[17]", "value": "13.6 µM (active)"}, {"measurement": "AC50", "setting": "[4]", "value": "9 µM (active)"}, {"measurement": "outcome", "setting": "[8]", "value": "inactive"}, {"measurement": "AC50", "setting": "[9]", "value": "29.3 µM (active)"}, {"measurement": "outcome", "setting": "[11]", "value": "inactive"}]}]}
